Pf Dd2 growth: blocks in vitro growth of P. falciparum Dd2 | AID 1347417 | 4.3% of 120,000 active | Potency, µM (doses to about 28.9 µM), actives largely listed as inhibitors | P. falciparum Dd2 growth, SYBR Green, 72 h; active means well fitted inhibition curve with a large enough effect; further: nearly all actives have a fitted effect of over 65% in size
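Readout: SYBR Green fluorescence, 485 nm excitation, 535 nm emission, after ~16 h lysis at 37C. Before that, Dd2-infected red cells (2.5% hematocrit) grew 72 h with compound, 29 uM top final concentration.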
Of the large screens only hits and unclear results are named; the others gave an inactive call. The full list was thinned out, with hits kept by preference.

CCOC(=O)c1ccc(NC(=O)Nc2cc3c(cc2N2CCCC2)n(C)c(=O)n3C)cc1	none
CN(C)Cc1nnc(C2CCN(C(=O)c3cn4cccnc4n3)CC2)n1C	none
O=C1CCN(S(=O)(=O)c2ccccc2)CCCC(CO)CCN1 (stereo not given)	none
CCOC(=O)c1ccc(NC(=O)c2ccc3c(c2)N(C)C2CCCCN2C3=O)cc1 (stereo not given)	none
O=C1NCCCCCCN(C(=O)c2ccco2)[C@H]2C[C@H](c3nc(Cc4ccccc4)no3)C[C@@H]12	Pf Dd2 growth 7.9µM
CCCCCC(=O)Nc1nc2c(s1)C[C@@H]1[C@](C)(CO)[C@H](O)CC[C@@]1(C)[C@@H]2CC(=O)NCc1ccccc1	none
Cn1nccc1C(=O)N1CC(c2ncc3c(-c4ccccc4)nccn23)C1	none
COc1cc2c(cc1CN1CCC3(CCCNC3)C1)OCCCO2 (stereo not given)	none
CC(C)CC(=O)N1CC[C@H]2COC(=O)N2c2cc(F)ccc2C1	none
O=S(=O)(c1ccccc1)N1CCC(Cc2nncn2-c2ccccc2)CC1	none
COc1cccc(C(=O)N2CCCC(n3cc(-c4nc(C5CC5)no4)nn3)C2)c1 (stereo not given)	none
CS(=O)(=O)N1CCCN(Cc2ccc(C#N)cc2)CCNC(=O)CC1c1ccccc1 (stereo not given)	none
CC1CCCN(C(=O)c2cc3c(Cl)nc4ccccc4c3s2)C1 (stereo not given)	none
CCCCCC(=O)Nc1nc2c(s1)C[C@@H]1[C@](C)(CO)[C@H](O)CC[C@@]1(C)[C@@H]2CC(=O)NC1CCCCC1	none
COc1ccc(-c2nc(C)nc3c2CN(Cc2ccc(NC(C)=O)cc2)CC3)cc1	none
COc1ccc(C(=O)N[C@H]2C[C@@H](c3nc(-c4ccccc4)no3)N(C)C2)cc1	none
Cc1ccc(-c2noc([C@@H]3C[C@H](NC(=O)Nc4ccc(Cl)cc4)CN3C)n2)cc1	none
CN(C)C[C@@H]1CN(c2ccncn2)C[C@H]1NC(=O)COc1ccc(Cl)cc1	Pf Dd2 growth 7.9µM
CCNC(=O)NC[C@H]1C[C@@H]2CCN1C[C@@H]2c1cc(-c2cccs2)nn1C	none
CCN1c2cc(C(=O)NCc3ccc(F)cc3Cl)ccc2C(=O)N2CCCCCC21 (stereo not given)	none
N#Cc1cccc(NC(=O)NC[C@H]2C[C@@H]3CCN2C[C@@H]3CN2CCSCC2)c1	none
Cc1c(CN2CCC(O)(c3ccccc3)[C@H](N3CCCC3)C2)cnn1C (stereo not given in full)	Pf Dd2 growth 0.45µM
CN(Cc1ccc(-c2ccccc2)cc1)Cc1ccccc1Cl	none
COC(=O)[C@H](NC(=O)[C@@H]1C[C@H](NC(=O)Nc2ccc(OC)cc2)CN1C(=O)C=C(C)C)C(C)C	none
CN(C)CC(=O)N1Cc2ccccc2CC2(CCN(CC3CCNCC3)C2)C1 (stereo not given)	none
O=C1Cc2c(-c3ccccc3OCc3ccccc3)n[nH]c2CN1Cc1ccccc1	Pf Dd2 growth 10µM
CCOc1ccc(-c2oc3ccccc3c(=O)c2O)cc1OCC	Pf Dd2 growth 10µM
COc1cncc(Nc2cnc3ccc(N(C)Cc4ccc(F)cc4)nn23)c1	none
Cc1cc(C(=O)Nc2ccc(-n3c(C)nc4ccccc4c3=O)cc2)ccc1[N+](=O)[O-]	none
COc1ccc(Nc2cnc3ccc(N4CCOCC4)nn23)cn1	none
CCOC(=O)c1cnc2ccc(OC)cc2c1Nc1cccc(C(C)=O)c1	none
COCCNC(=O)c1cc2c(Cl)nc3ccc(C)cc3c2s1	none
CCc1nccn1CCC(=O)N[C@H]1CN(C(=O)COC)C[C@@H]1C1CC1	none
COc1ccc(CCC(=O)N2C[C@@H](C(N)=O)[C@H](c3nc(C)no3)C2)cc1OC	none
CCCNC(=O)N1CCC(c2nc(CCOCC3CCOCC3)no2)C1 (stereo not given)	none
O=C(NC1CCN(C(=O)N2CC3CC(C2)[C@H]2CCCC(=O)N2C3)CC1)c1ccccn1 (stereo not given in full)	none
N#Cc1ccc(S(=O)(=O)N2CCCC(CO)CCNC(=O)CC2)cc1 (stereo not given)	none
COc1ccc(C[C@H](N)C(=O)NCc2c(C)ncc3c2CCNC3)cc1	none
C=CCC1(C(=O)O)CCCN(Cc2cnc(NCc3ccccc3)nc2)C1 (stereo not given)	none
Cc1cc(Cl)ccc1-c1ccccc1C=O	none
N#Cc1cccc(C(=O)N2CC(F)(F)C[C@H]2c2nc(C3CC3)no2)c1	none
Cc1cccc(C(=O)N2CCCC(c3nn(-c4ccc(F)cc4)c(=O)[nH]3)C2)c1 (stereo not given)	none
COc1cc2c(cc1OCc1ccc(Cl)cc1)N(Cc1ccccc1)CC21CCN(C(C)=O)CC1	none
Cc1cc(C)n(C2CCN(c3ncnc4c3c(C)nn4C)C2)n1 (stereo not given)	none
O=C1Cc2c(-c3cccc4ccccc34)n[nH]c2CN1Cc1ccccn1	none
O=C1NCCCCCCN(S(=O)(=O)c2cccs2)[C@H]2CCC[C@@H]12	none
CCOC(=O)c1ccc2ncc(C(=O)OCC)c(NCCc3ccc(OC)c(OC)c3)c2c1	Pf Dd2 growth 8.9µM
Cc1ccc(CCNC(=O)c2ccc(CSc3nc4ccncc4n3Cc3ccc(F)cc3)cc2)cc1	Pf Dd2 growth 4.5µM
CSc1cccc(NC(=O)NC[C@H]2C[C@@H]3CCN2C[C@@H]3CN2CCSCC2)c1	Pf Dd2 growth 10µM
CCNC(=O)Nc1ccc(OCC(=O)N2CCN(c3cccc(OC)c3)CC2)nc1	none
CN(C)c1cc(N2CCCC(NC(=O)COc3ccccc3)C2)ncn1 (stereo not given)	none
O=C(c1ccccc1C(F)(F)F)N1CCC2(CC1)CC(O)CCO2 (stereo not given)	none
CCOc1cccc(CNC(=O)C2CCCCC(=O)N2Cc2cccc(OC)c2)c1 (stereo not given)	none
C[C@H](NC(=O)C[C@@H]1c2nc(NC(=O)c3ccc(F)cc3)sc2C[C@@H]2[C@](C)(CO)[C@H](O)CC[C@]21C)c1ccccc1	Pf Dd2 growth 2.5µM
CC(C)(CC(=O)O)CC(=O)N1CCN2C(=O)N(CCc3cccs3)C(=O)[C@H]2C1	none
COCC(=O)N1CCC(O)(c2ccccc2)[C@H](N2CCCC2)C1 (stereo not given in full)	none
COCCOC1CCN(C(=O)COc2ccc(C)cc2)CC1	none
Cc1nn(CC(=O)N[C@H](C)c2ccccc2)c(=O)n1-c1ccc2c(c1)OCO2	none
COc1ccc(C(=O)N[C@@H]2CCC[C@@H]2C(=O)NCc2cccnc2)cc1	none
Cn1cc(C(=O)N2CCCCCCNC(=O)[C@@H]3C[C@@H](c4nc(Cc5ccccc5)no4)C[C@@H]32)cn1	none
CN(Cc1ccccc1)C(=O)[C@@H]1Cc2nc[nH]c2CN1C	none
Cc1cc(F)ccc1-c1cccc(COc2cnc3c(ccn3CC(=O)O)c2)c1	none
O=C(Nc1cccc(Cl)c1F)N1CCC(n2cnnc2C2CC2)C1 (stereo not given)	none
N#Cc1ccc(C(=O)N2Cc3[nH]cnc3C[C@H]2c2nc(-c3ccc4c(c3)OCO4)no2)cc1	Pf Dd2 growth 10µM
CCN(CC)C(=O)c1ccc(Nc2nnc(-c3ccc(C)c(S(=O)(=O)NC)c3)c3ccccc23)cc1	Pf Dd2 growth 3.2µM
Cc1cc(Br)ccc1NC(=O)Cn1nc2c(cc1=O)CCCCC2	none
Cc1nc(-c2cccs2)cc([C@H]2CN3CC[C@H]2C[C@@H]3CNC(=O)c2ccc(N(C)C)cc2)n1	Pf Dd2 growth 7.08µM
Cc1nc2ccccc2n1CCc1nc2c3ccccc3nc(SCC(=O)Nc3cccc(C(F)(F)F)c3)n2n1	none
FC(F)Oc1ccccc1CN1CCCC(Nc2ccccc2)C1 (stereo not given)	none
O=C1NCc2ccccc2CC12CCN(Cc1cccc(O)c1)CC2	none
COc1ccc(-n2nc(C3CCN(C(C)=O)CC3)[nH]c2=O)cc1	none
COc1cc2c(cc1OCc1ccccc1)N(C(=O)[C@@H]1CCCO1)CC21CCN(C)CC1	none
CC(C)=CCO[C@H]1CCOC[C@H]1NC(=O)CCc1ccc(=O)[nH]n1	none
CC(C)CN[C@@H]1C[C@H](COc2ccc(S(C)(=O)=O)cc2)[C@@H](O)[C@H]1O	none
O=C(Nc1cccc(Cl)c1)N1CC2CCCN2c2ccccc21 (stereo not given)	Pf Dd2 growth 8.9µM
COc1ccc(-c2onc(C)c2C(=O)NCCCCc2ccccc2)cc1	none
COc1ccc(/C=C/c2ccc3c(c2)C(=O)N2CC[C@H](NC(=O)COCC(=O)O)[C@H]2C(=O)N3)cc1	none

Assay outcomes as filed in PubChem BioAssay.
